Shown is part of a subset that was picked to be rich in hits.
Pf Dd2 inh: Plasmodium falciparum Dd2 growth inhibition. P. falciparum Dd2 growth, SYBR Green, 72 h. Potency, µM (top dose mostly 28.9 µM), inactives show at the highest dose activity, negative = inhibition, most hits filed as inhibitors. 120,000 tested, 4.3% active. AID 1347417; active = well fitted inhibition curve with a large enough effect;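 note: plate controls were DMSO vehicle for no effect and reference drug for full effect; nearly all actives have a fitted effect of over 65% in size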
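Readout: SYBR Green fluorescence, 485 nm excitation, 535 nm emission, after ~16 h lysis at 37C. Before that, Dd2-infected red cells (2.5% hematocrit) grew 72 h with compound, 29 uM top final concentration.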
An asterisk follows results filed as active; i = inactive; [ ] = dose if it differs, or a comment. Potency is the fitted concentration of half-maximal effect.

SMILES	Pf Dd2 inh
O=C([C@@H]1C[C@H](Oc2cccnc2)CN1S(=O)(=O)Cc1ccccc1)N1CCOCC1	8%
O=C(c1ccccc1)N1CCN2C(=O)N(Cc3ccccc3)C(=O)[C@H]2C1	i
Cc1cc(N2CCCCC2)nc2ccc(NC(=O)CCC(=O)N3CCN(c4ccccc4)CC3)cc12	-26%
F[C@@H]1CN(C2CCOCC2)C[C@@H]1OCc1nc2ccccc2[nH]1	36%[44.1 µM]
O=C(CCc1cc2n(n1)CCCNC2)N1CCCC1c1nc2ccccc2[nH]1 (stereo not given)	-18%
CC(=O)NCCC(=O)N1CCC2(CC1)CC(N[S+](C)(=O)[O-])c1ccccc12 (stereo not given)	16%
COC(=O)C1=C(C)N=C2SC=C(CC(=O)NCC3CCCO3)N2C1c1ccc(C)cc1C (stereo not given)	-17%
COCCN1C(=O)CS(=O)C12CCN(C(=O)Nc1ccc3c(c1)OCCO3)CC2 (stereo not given)	i
COc1ccc(-c2ccc3c(N)c(C(=O)Nc4cc(F)ccc4C)sc3n2)cc1	22%
O=C([C@H]1C[C@@H](F)CN1C(=O)c1ccc(Cl)cc1)N1CCOCC1	41%
CCN1CC(CN(C)Cc2cn(-c3ccccc3C)nc2-c2ccc(OC)c(F)c2)CC1=O (stereo not given)	10µM*
COc1ccc(CN2CCC3(C2)NC(=O)c2ccccc2CO3)cc1 (stereo not given)	-16%
COc1ccc(-c2cn3cc(C(=O)NCCO)nc3c(=O)n2CC2CC2)c(F)c1	-30%
COc1ccc(CNC(=O)N2[C@H]3CC[C@@H]2c2cnc(-c4ccccc4)nc2C3)cc1	11µM*
O=C(NC[C@H]1O[C@H](Cc2cc(COc3ccccc3)on2)CC[C@@H]1O)Nc1ccccc1	i
Cc1cc(C)cc(NC(=O)c2nnn(Cc3cccc(Br)c3)c2N)c1	i
Cc1ccc(-c2nc(CNC(=O)[C@@H]3CCC[C@H](N)C3)[nH]c2-c2ccccn2)cc1	10µM*
COc1ccc(C(=O)N[C@H]2CO[C@H]3[C@@H]2OC[C@H]3OCc2ccccc2)cc1	0%[44.1 µM]
CCOc1ccc(Cn2nnc(C(=O)Nc3ccc(Cl)cc3)c2N)cc1	i
CCc1cccc(C)c1NC(=O)Cn1nc2n(c1=O)CCCCC2	33%
O=C(N[C@@H]1CN(Cc2ccc(F)cc2F)C[C@H]1CO)c1cnccn1	-10%
COc1cccc(CN2CCCC(C(=O)NCc3ccccc3)CCNC(=O)CC2)c1 (stereo not given)	6.3µM*
CCN1CCC(CCNC(=O)C2CCN(C(=O)N3CC4CC(C3)[C@H]3CCCC(=O)N3C4)CC2)CC1 (stereo not given in full)	i
CCC1(N2CCN(C(=O)COc3ccc(Cl)cc3C)CC2)CCN(C(=O)NC)C1 (stereo not given)	-35%
Cc1cc2c(c(=O)n(-c3ccc(F)cc3)c(=O)n2CC(=O)Nc2ccc(F)cc2)n1C	i
SMILES	Pf Dd2 inh
COC1CCN(C(=O)c2cnc3c(c2)N(C(=O)CCc2ccccc2)CCC3)CC1	-23%[44.1 µM]
Cc1nc2c(N)cccn2n1	6%
CCCNC(=O)OC[C@H]1C[C@@H]2CCN1C[C@@H]2c1cc(C(CC)CC)nc(-c2ccncc2)n1	1.4µM*
Cc1ccc(-c2cn3c(n2)CO[C@@H](CNCc2ccc(-c4ccccn4)cc2)C3)cc1	13µM*
COc1ccc(CCNC(=O)c2c(Nc3ccccc3C)sc(C(=O)c3ccccc3)c2N)cc1OC	i
CN(Cc1ccc(F)cc1)c1ccc2ncc(Nc3ccc4c(c3)OCCO4)n2n1	5.6µM*
COCCNC(=O)C(=O)NCC(c1cccnc1)N1CCN(c2ccccc2OC)CC1 (stereo not given)	-13%
O=C1CC(c2ccccc2)N(Cc2ccncc2)CCCN(S(=O)(=O)c2cccc(F)c2)CCN1 (stereo not given)	0.5µM*
O[C@@H]1C[C@@H](c2nc(-c3ccc(F)cc3)no2)N(Cc2ccncc2)C1	-13%[44.1 µM]
COc1ccc(-c2nc3c(c(=O)[nH]2)CCN(C(=O)c2ccccc2)C3)cc1	i
c1cncc(-c2cc(-c3ccc4cn[nH]c4c3)cn3cncc23)c1	-10%[44.1 µM]
CC(C)=CCN1Cc2ccccc2NC(=O)C12CCNC2 (stereo not given)	-14%[44.1 µM]
CC(C)(C)c1ccc(CN(Cc2ccco2)c2cnc(S(C)(=O)=O)nc2C(=O)Nc2ccc(F)cc2)cc1	7.9µM*
COCCn1c(=N)c(C(=O)NC2CCCC2)cc2c(=O)n3cc(C)ccc3nc21	3%
COCCN1C(=O)c2ccccc2C(C(=O)Nc2cc(OC)ccc2OC)C12CCCC2 (stereo not given)	i
CCN1c2cc(C(=O)Nc3cc(F)ccc3F)ccc2C(=O)N2CCCCCC21 (stereo not given)	i
Cn1nccc1C(=O)N1CC(COc2ccccc2)C2(C1)CN(c1ccccc1)C2 (stereo not given)	i
Cc1ccc(-c2nocc2CCC(=O)N2CCC(Cc3ccccc3)CC2)cc1	i
CCOc1ccc(CC(=O)NC2CCN(c3cc(-c4ccc(F)cc4)[nH]n3)C2)cc1OCC (stereo not given)	-10%
COc1ccccc1CC(=O)N1CCCc2ncc(C(=O)N3CCCC[C@@H]3Cc3ccccc3)cc21	7.9µM*
CCOc1ccc(Nc2nc(C)c(NC(=O)c3cccc(OC)c3)c(Nc3ccc(OCC)cc3)n2)cc1	-11%
O=C1Nc2ccccc2O[C@H]2C[C@@H]1N(C1CCCC1)C2	16%[44.1 µM]
COc1cc(OC)cc(C(=O)N2CCCN(C)c3ccccc32)c1	-14%
COc1ccc(F)c(CN2CCC(CO)(CN3CCCC3)CC2)c1	i
N#Cc1cccc(NC(=S)N[C@H]2CO[C@H]3[C@@H]2OC[C@@H]3n2nnnc2Oc2ccccc2)c1	i
SMILES	Pf Dd2 inh
CN(Cc1ccco1)C(=O)Cc1cccn1-c1cccc(Cl)c1	-7%
COc1ccc(CCC(=O)N[C@@H]2CN(c3ncccn3)C[C@H]2CO)cc1	i
CN1[C@@H](CCC(=O)N2CCCC2)CNC(=O)[C@@H]2[C@H]1CCN2Cc1nc2ccccc2n1C	-6%
COc1cc(C)c2c(c1C)C[C@H](C(C)C(=O)NCc1cccs1)CC2 (stereo not given in full)	11µM*
COc1ccc(C(=O)N2C(C(=O)N3CCCC3)COC23CCN(C(=O)Cc2ccccc2)CC3)cc1 (stereo not given)	-44%
O=C1NC2(CCCN(Cc3ccc(F)cc3)C2)COc2ccccc21 (stereo not given)	-15%
COc1ccc(Cn2c(SCc3ccc(C(=O)NCc4ccc(C)cc4)cc3)nc3cccnc32)cc1	10µM*
COc1ccc(-c2ccc3c(c2)C(=O)N2C[C@@H](NS(=O)(=O)c4ccc(F)cc4)C[C@H]2C(=O)N3)c(OC)c1	i
O=C(NCCOc1ccccc1)c1ccc2c(c1)OCCN(c1ccccc1)C2	-12%[44.1 µM]
CN(C)c1ccc(CN2CCOC[C@H]2c2nc(C(C)(C)C)co2)cc1	-14%[44.1 µM]
CC1=C[C@@H](CNC(=O)c2ccccc2)[C@H](C(C)C)C[C@H]1CC(=O)NCc1cccnc1	i
